# Test results from ChEMBL document CHEMBL4513216, “Probing the Open Global Health Chemical Diversity Library for Multistage-Active Starting Points for Next-Generation Antimalarials” (ACS Infect Dis, 2020).
# The whole screen tested about 69,000 compounds, of which about 8,600 (12%) showed an effect of 50% or more. Shown is part of a subset that was picked to be rich in strong results.
# Tested on: Plasmodium berghei
# Experiment: Screen against P. berghei liver stage (PbLuc), transformed with Luciferase, at 10uM
# Assay type: functional, HepG2
# Conditions: tested at 10 uM
row,Compound,INHIBITION [%]
1,Cc1ccc(CNC(=O)CN(CCC(N)=O)c2ccc(F)cc2)cc1,16
2,CCn1cc(CN(C)S(=O)(=O)c2ccc(C)c(C)c2)cn1,10.1
3,Cc1cccn2cc(CC(=O)N(CCN(C)C)CC3CCCO3)nc12 (stereo not drawn),58.5
4,CS(=O)(=O)N1CCCC(Cc2cncc(-c3ccccc3C(=O)O)n2)C1 (stereo not drawn),-1.85
5,Cc1nn(C)cc1-c1nn2c(C(F)(F)F)nnc2s1,-15.2
6,C1CC(CN2CCOCC3(CCN(C4CCOCC4)C3)C2)CCO1 (stereo not drawn),40.9
7,COc1ccc(F)c(-c2nccn2CCN2CCCC2)c1,18.2
8,Cc1ccccc1CNC(C)c1ccc(OCC(=O)NC2CC2)cc1 (stereo not drawn),7.08
9,CN(C)c1ccc(C(=O)N2CCN(CC(O)C(C)(C)C)CC2)nn1 (stereo not drawn),7.12
10,Cn1cccc1C(=O)N1CCO[C@@H]2CN(Cc3ccco3)C[C@@H]2C1,15.8
11,NC(=O)CN1CCC(C(=O)NCc2nc(-c3ccc(F)cc3)cs2)CC1,55.2
12,Cc1cnc(NCCCN2CCCCC2CO)nc1 (stereo not drawn),20.8
13,CC(=O)N1CCCC1c1nc(CN(C)C(=O)C(C)C)cc(N(C)C)n1 (stereo not drawn),23.9
14,CN(C)CC1CSCCCN1C(=O)c1ccsc1 (stereo not drawn),-26.3
15,CN1CCCCCC1C(=O)N1CCCN(c2ccccc2)CC1 (stereo not drawn),45.6
16,O=C(c1ccco1)N1C[C@H]2CCCN(Cc3cccs3)[C@H]2C1,37
17,CC(C)CS(=O)(=O)N1CCC2(CN(c3ccsc3)C(=O)CN2C)C1 (stereo not drawn),23.6
18,CC(=O)CN1CC2(CCNCC2)COc2ccccc2S1(=O)=O,26.3
19,CN(Cc1cc(=O)c(O)co1)C1CCN(c2ccc(F)cc2)CC1,53.5
20,CC(NC(=O)Nc1ccc(-n2cncn2)cc1)C(=O)NC(C)(C)C (stereo not drawn),41.4
21,c1cncc(CN2CCO[C@@H]3CN(Cc4ccoc4)CC[C@@H]3C2)c1,50.9
22,CC(OCC1CC1)C(=O)N1CCCN(Cc2cnn(C)c2)CC1 (stereo not drawn),60.5
23,CN(CC1CCN(c2ccccc2)C1)c1ccc(Cn2ccnc2)cn1 (stereo not drawn),74.9

row,Compound,INHIBITION [%]
1,Cc1cccn2c(CC(=O)N3CCC(Oc4ncccn4)CC3)cnc12,-30.3
2,Cc1nn(-c2ccccc2)cc1C(=O)N1CCCC(n2ccnc2C)C1 (stereo not drawn),27.6
3,COc1cc(CNCC(O)c2ccc(C)cc2)cc2c1OCO2 (stereo not drawn),-5.25
4,CC(C)NC(=O)c1nnc2ccc(N3CCOCC3)cc2n1,-3.11
5,Cc1ccccc1CC(=O)NS(=O)(=O)c1cccc2cnccc12,40.6
6,CN(C)C(=O)c1cn2cc(-c3ccccc3Cl)n(CC3CC3)c(=O)c2n1,-0.273
7,CN1CC(=O)N(c2cccc(F)c2)CC12CCN(Cc1ccncc1)C2 (stereo not drawn),-17.1
8,O=C(Cc1cccs1)N1C[C@@H]2CN(Cc3ccoc3)CCO[C@@H]2C1,24.1
9,Cc1cnn(CC2CCCN2C(=O)c2cc(O)nc3ccccc23)c1 (stereo not drawn),-29.8
10,Cc1nc(CN(C)C2CCN(CCc3ccc4c(c3)CCO4)C2)no1 (stereo not drawn),-8.11
11,CN(C)CC1CN(C(=O)NCc2ccccc2)Cc2nccn2C1 (stereo not drawn),13.5
12,CC(C)n1ccnc1CN1CCCN(C(=O)CC2CCCO2)CC1 (stereo not drawn),-32
13,Cc1cc(C)n(-c2ccc(C(=O)NCC(CO)Cc3ccco3)cc2)n1 (stereo not drawn),32.1
14,CNCC[C@H]1CC(C)(C)Oc2ccc(OCC3CC3)cc21,42.6
15,Cc1cc(F)ccc1-c1cc(NCCO)nc2[nH]ccc12,-13.1
16,Cc1nc([C@H]2C[C@@H]3CCN(Cc4scnc4C)C[C@H]3O2)no1,88
17,Cc1ccc(C(C)NC(=O)CCc2cnn(C)c2)cc1F (stereo not drawn),33
18,CCCN1CCCn2c(nc(CNC(=O)c3nccn3C)cc2=O)C1,66.8
19,CC(C)c1nccn1C1CCCN(C(=O)CCc2cnn(C)c2)C1 (stereo not drawn),33.3
20,CN(Cc1cnn(C)c1)C(=O)NC1CCN(c2ncccn2)CC1,3.04
21,O=C(NC1(c2nnn(CC3CC3)n2)CCCC1)c1ccccc1,42
22,N#Cc1ccc(N2CCC(NS(=O)(=O)c3cccs3)CC2)c(F)c1,20.9
23,COCCC(Cc1cccc(Br)c1)C(=O)NCC(N)=O (stereo not drawn),12.3

row,Compound,INHIBITION [%]
1,COc1ccc(OCCN(C)Cc2nc3c(cnn3C)c(=O)[nH]2)cc1,38.8
2,CNc1cncc(C2CCCN2S(=O)(=O)c2cccc(F)c2)n1 (stereo not drawn),14.7
3,O=C1C[C@@H]2[C@H](CCN2Cc2ccco2)N1c1ccsc1,39.3
4,Cc1noc(C)c1CN1CCc2ncc(CN3CCCC3)n2CC1,40.8
5,Fc1ccc(CN2CCC3(CC2)CN(c2ccccn2)CCO3)cc1,79.1
6,CC(Cn1cccn1)NCc1csc(COc2ccccc2)n1 (stereo not drawn),-2.53
7,COc1cccc2c1OCC(Cc1cc(C(N)=O)ccn1)C2 (stereo not drawn),38
8,CCN(CCO)C[C@@H]1CN(C(=O)c2sc3ccccc3c2C)C[C@@H]1CO,47.6
9,Cc1ccc(S(=O)(=O)N2CCN(CCCO)CC2)s1,30.1
10,CCc1nc(C)sc1CN1CC[C@@](O)(C2CC2)[C@H](C)C1,29.7
11,CCc1cccc(NC(=O)CCN2CC=C(c3cnn(C)c3)CC2)c1,0.348
12,CCN(CC)C(=O)c1ccc(Cl)c(NC(=O)c2cnc(C)cn2)c1,51.2
13,O=C(C1CCCOC1)N1CCN(CC(F)(F)F)c2ccccc21 (stereo not drawn),11.3
14,c1csc(CCNc2nc(-c3ccncc3)nc3c2CCNCC3)c1,31.6
15,O=C(N1CCOCC1)[C@@]12CCO[C@@H]1CCN(C1CCCC1)C2,8.67
16,COc1cccc2c3c(c(=O)[nH]c12)CC(C)(C)O3,-6.18
17,CCc1ccccc1OCCN(C)C(=O)CN1CCCC1,59.1
18,Cn1cc(CCC(=O)NCc2ccccc2OC(C)(C)C)cn1,-1.3
19,c1cnn(CC2CCCN2c2ncnc3sccc23)c1 (stereo not drawn),79.7
20,CC(=O)N(C)Cc1ccccc1NCc1c(C)cccc1C,50.2
21,c1ccc(COC[C@H]2CC[C@H]3[C@H](CCN3c3ncccn3)O2)nc1,26.4
22,Cc1cnc(C2(C)CCN(Cc3csc(C)n3)CC2)s1,6.32
